Our source for the outcome and AC50 values is PubChem BioAssay (EPA / NIEHS).

The source made the active and inactive calls. How the source made its calls: active means hit-call score of the fitted dose curve at least 0.9, where 1 is the maximum; inactive means score below 0.9.

What all share (conditions): mRNA level, 48 h; actives raise or lower the signal
Read-out in one test: CYP2E1 (gene 1571)
Put plainly: LTEA_HepaRG_CYP2E1: Life Technologies and Expression Analysis (LTEA) Assay for CYP2E1 using HepaRG (AID 2283485). Put shortly:
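CYP2E1 transcript was measured by TaqMan qRT-PCR in human HepaRG cultures after 48 h chemical exposure (top 100 uM, half-log steps, 0.5% DMSO vehicle). Housekeeping-gene normalization; gain or loss fitted relative to DMSO baseline.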

Read-out in test [1]: DNA damage-inducible transcript 3 (DDIT3), DDIT3 (gene 1649)
Kind of test: LTEA_HepaRG_DDIT3: Life Technologies and Expression Analysis (LTEA) Assay for DNA damage-inducible transcript 3 (DDIT3) using HepaRG (AID 2283488). The essentials:
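qRT-PCR readout (Fluidigm TaqMan), housekeeping-normalized to ACTB, GAPDH, POLR2A. HepaRG cells, 48 h exposure, 8-point half-log series from 100 uM in 0.5% DMSO, duplicates. Gain or loss of signal fitted against DMSO baseline.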

Read-out in test [2]: Early growth response protein 1 (EGR1) transcription factor, EGR1 (gene 1958)
Put plainly: LTEA_HepaRG_EGR1: Life Technologies and Expression Analysis (LTEA) Assay for Early growth response protein 1 (EGR1) transcription factor using HepaRG (AID 2283490). The essentials: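 HepaRG, 48 h exposure, 8-pt half-log series from 100 uM, 0.5% DMSO vehicle; EGR1 transcript by TaqMan qRT-PCR (Fluidigm array), housekeeping-normalized; bidirectional fit relative to DMSO baseline.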

Read-out in test [3]: Ezrin (EZR), EZR (gene 7430)
Kind of test: LTEA_HepaRG_EZR: Life Technologies and Expression Analysis (LTEA) Assay for Ezrin (EZR) using HepaRG (AID 2283491). The essentials: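 Read-out is EZR transcript level by qRT-PCR, normalized to three housekeeping genes and fitted bidirectionally against the DMSO control. Human HepaRG cells received test chemicals for 48 h at eight half-log concentrations up to 100 uM in 0.5% DMSO.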

Read-out in test [4]: Cytochrome P450 3A7 (Homo sapiens) (UniProt P24462)
Kind of test: LTEA_HepaRG_CYP3A7: Life Technologies and Expression Analysis (LTEA) Assay for CYP3A7 using HepaRG (AID 2283492). The essentials:
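qRT-PCR of CYP3A7 in HepaRG lysates after 48 h treatment; concentration-response (8 points, max 100 uM) analysed bidirectionally relative to 0.5% DMSO controls.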

Read-out in the next test: CYP3A5 (gene 1577)
Put plainly: LTEA_HepaRG_CYP3A5: Life Technologies and Expression Analysis (LTEA) Assay for CYP3A5 using HepaRG (AID 2283493). The essentials: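 qRT-PCR read-out: CYP3A5 transcript in HepaRG lysates, housekeeping-normalized (ACTB/GAPDH/POLR2A), fitted bidirectionally against 0.5% DMSO baseline. Exposure 48 h, eight half-log concentrations up to 100 uM, duplicates.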

Read-out in test [5]: Fatty Acid-Binding Protein 1 (FABP1), FABP1 (gene 2168)
Put plainly: LTEA_HepaRG_FABP1: Life Technologies and Expression Analysis (LTEA) Assay for Fatty Acid-Binding Protein 1 (FABP1) using HepaRG (AID 2283494). The essentials:
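qRT-PCR readout of FABP1 transcript (normalized to three housekeeping genes) after 48 h chemical exposure of HepaRG cells; eight concentrations, half-log steps, max 100 uM, 0.5% DMSO vehicle; gain or loss fitted relative to DMSO baseline.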

Read-out in test [6]: Cytochrome P450 7A1 (Homo sapiens) (UniProt P22680)
Kind of test: LTEA_HepaRG_CYP7A1: Life Technologies and Expression Analysis (LTEA) Assay for Cytochrome P450 7A1 (CYP7A1) using HepaRG (AID 2283496). The essentials: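 Using 0.5% DMSO as vehicle and baseline, chemicals were tested in duplicate over an 8-point range from 100 uM on HepaRG cells for 48 h; qRT-PCR signals were normalised to ACTB, GAPDH and POLR2A.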

Read-out in test [7]: Glutathione S-Transferase (GSTA2), GSTA2 (gene 2939)
Kind of test: LTEA_HepaRG_GSTA2: Life Technologies and Expression Analysis (LTEA) Assay for Glutathione S-Transferase (GSTA2) using HepaRG (AID 2283497). The essentials: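 qRT-PCR readout of GSTA2 transcript, normalized to three housekeeping genes, fitted bidirectionally against 0.5% DMSO baseline. Differentiated HepaRG cells received compound for 48 h at 8 concentrations (top 100 uM, half-log steps).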

Read-out in test [8]: Glutamate-cysteine ligase catalytic (GCLC), GCLC (gene 2729)
Kind of test: LTEA_HepaRG_GCLC: Life Technologies and Expression Analysis (LTEA) Assay for Glutamate-cysteine ligase catalytic (GCLC) using HepaRG (AID 2283498). Put shortly: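 HepaRG, 48 h exposure, 8-pt half-log series from 100 uM, 0.5% DMSO vehicle; TaqMan qRT-PCR for GCLC mRNA, housekeeping-normalized; bidirectional curve fit vs DMSO baseline.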

Read-out in test [9]: growth arrest and DNA damage 45 (GADD45G), GADD45G (gene 10912)
Put plainly: LTEA_HepaRG_GADD45G: Life Technologies and Expression Analysis (LTEA) Assay for growth arrest and DNA damage 45 (GADD45G) using HepaRG (AID 2283499). The essentials:
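Concentration-response in HepaRG: 48 h dosing, 0.5% DMSO, highest level 100 uM. GADD45G expression by qRT-PCR, normalised to endogenous controls; bidirectional fit to DMSO.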

Read-out in test [10]: Glutamate-cysteine ligase regulatory (GCLM), GCLM (gene 2730)
Put plainly: LTEA_HepaRG_GCLM: Life Technologies and Expression Analysis (LTEA) Assay for Glutamate-cysteine ligase regulatory (GCLM) using HepaRG (AID 2283500). The essentials: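 HepaRG, 48 h dosing, 100 uM top, half-log x8, 0.5% DMSO vehicle. Readout: GCLM mRNA by TaqMan qRT-PCR, housekeeping-normalized (ACTB/GAPDH/POLR2A). Curves fit bidirectionally vs DMSO baseline.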

Read-out in test [11]: Glutathione S-transferase M3 (GSTM3), GSTM3 (gene 2947)
Put plainly: LTEA_HepaRG_GSTM3: Life Technologies and Expression Analysis (LTEA) Assay for Glutathione S-transferase M3 (GSTM3) using HepaRG (AID 2283501). Put shortly: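 Expression of GSTM3 is determined by qRT-PCR in human liver HepaRG cells treated 48 h with an 8-point half-log range from 100 uM in 0.5% DMSO.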

Read-out in test [12]: Heat shock 70 kDa protein 1 (HSPA1A), gene 3303
Put plainly: LTEA_HepaRG_HSPA1A: Life Technologies and Expression Analysis (LTEA) Assay for Heat shock 70 kDa protein 1 (HSPA1A) using HepaRG (AID 2283502). The essentials: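 HepaRG, 48 h exposure, 8-pt half-log CRC from 100 uM in 0.5% DMSO, duplicates. Readout: TaqMan qRT-PCR of HSPA1A mRNA, housekeeping-normalized (ACTB/GAPDH/POLR2A). Bidirectional fit vs 0.5% DMSO baseline.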

Read-out in test [13]: Hypoxia-inducible factor 1-alpha (Homo sapiens) (UniProt Q16665)
Put plainly: LTEA_HepaRG_HIF1A: Life Technologies and Expression Analysis (LTEA) Assay for Hypoxia-inducible factor 1 (HIF1A) Trancription factor using HepaRG (AID 2283503). The essentials:
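Gain- or loss-of-signal HIF1A mRNA changes are fitted against a DMSO baseline. HepaRG cultures receive eight concentrations, highest 100 uM, for 48 h in serum-free induction medium with 0.5% DMSO.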

Read-out in test [14]: 3-Hydroxy-3-Methylglutaryl-CoA Synthase 2 (HMGCS2), HMGCS2 (gene 3158)
Kind of test: LTEA_HepaRG_HMGCS2: Life Technologies and Expression Analysis (LTEA) Assay for 3-Hydroxy-3-Methylglutaryl-CoA Synthase 2 (HMGCS2) using HepaRG (AID 2283504). The essentials: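 This steatosis marker was read as HMGCS2 mRNA change in HepaRG cells treated 48 h with up to 100 uM chemical. Normalisation used housekeeping genes; activity in either direction was fitted relative to 0.5% DMSO vehicle.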

Read-out in test [15]: Pro-epidermal growth factor (Homo sapiens) (UniProt P01133)
Kind of test: LTEA_HepaRG_EGF: Life Technologies and Expression Analysis (LTEA) Assay for Epidermal growth factor (EGF) using HepaRG (AID 2283489). Put shortly: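 Concentration-response mRNA assay: HepaRG cells dosed 48 h (max 100 uM, 0.5% DMSO), EGF measured by qRT-PCR and normalized to ACTB/GAPDH/POLR2A.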

Read-out in test [16]: Cytochrome P450 4A22 (Homo sapiens) (UniProt Q5TCH4)
Put plainly: LTEA_HepaRG_CYP4A22: Life Technologies and Expression Analysis (LTEA) Assay for Cytochrome P450 4A22 (CYP4A22) using HepaRG (AID 2283495). Put shortly: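 Concentration-response (8 points, max 100 uM, 0.5% DMSO) in human HepaRG liver cells after 48 h exposure. CYP4A22 mRNA by TaqMan qRT-PCR with housekeeping-gene normalization.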

Read-out in test [17]: Cytochrome P450 3A4 (Homo sapiens) (UniProt P08684)
Put plainly: LTEA_HepaRG_CYP3A4: Life Technologies and Expression Analysis (LTEA) Assay for CYP3A4 using HepaRG (AID 2283487). The essentials:
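HepaRG, 48 h exposure, 8-pt CRC from 100 uM (half-log), 0.5% DMSO, duplicates; serum-free induction medium. Readout: CYP3A4 mRNA, qRT-PCR, ACTB/GAPDH/POLR2A normalization. Bidirectional fit vs DMSO.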

Chain of Hypoxia-inducible factor 1-alpha (Homo sapiens) (Q16665 whole entry, looked up): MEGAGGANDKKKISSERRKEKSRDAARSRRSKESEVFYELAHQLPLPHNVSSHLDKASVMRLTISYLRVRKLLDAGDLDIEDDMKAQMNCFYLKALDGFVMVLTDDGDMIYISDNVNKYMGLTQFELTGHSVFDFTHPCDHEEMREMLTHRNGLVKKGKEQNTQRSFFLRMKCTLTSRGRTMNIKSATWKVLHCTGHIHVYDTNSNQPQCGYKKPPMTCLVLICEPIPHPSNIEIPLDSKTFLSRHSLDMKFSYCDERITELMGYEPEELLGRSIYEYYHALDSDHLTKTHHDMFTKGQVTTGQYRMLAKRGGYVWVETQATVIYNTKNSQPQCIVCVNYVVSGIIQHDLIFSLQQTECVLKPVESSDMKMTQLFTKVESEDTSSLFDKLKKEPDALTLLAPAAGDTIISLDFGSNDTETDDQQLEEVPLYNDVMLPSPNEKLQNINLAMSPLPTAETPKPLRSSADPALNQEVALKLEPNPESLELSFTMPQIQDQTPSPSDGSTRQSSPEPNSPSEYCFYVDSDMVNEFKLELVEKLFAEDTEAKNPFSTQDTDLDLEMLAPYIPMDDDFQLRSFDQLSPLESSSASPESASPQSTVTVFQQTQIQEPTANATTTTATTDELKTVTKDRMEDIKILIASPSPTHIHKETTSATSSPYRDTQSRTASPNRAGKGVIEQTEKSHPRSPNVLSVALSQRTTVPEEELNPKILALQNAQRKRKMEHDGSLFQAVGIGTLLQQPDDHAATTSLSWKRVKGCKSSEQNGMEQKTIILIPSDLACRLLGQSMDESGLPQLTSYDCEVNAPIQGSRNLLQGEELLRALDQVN
Chain of Cytochrome P450 3A7 (Homo sapiens) (P24462 whole entry, looked up): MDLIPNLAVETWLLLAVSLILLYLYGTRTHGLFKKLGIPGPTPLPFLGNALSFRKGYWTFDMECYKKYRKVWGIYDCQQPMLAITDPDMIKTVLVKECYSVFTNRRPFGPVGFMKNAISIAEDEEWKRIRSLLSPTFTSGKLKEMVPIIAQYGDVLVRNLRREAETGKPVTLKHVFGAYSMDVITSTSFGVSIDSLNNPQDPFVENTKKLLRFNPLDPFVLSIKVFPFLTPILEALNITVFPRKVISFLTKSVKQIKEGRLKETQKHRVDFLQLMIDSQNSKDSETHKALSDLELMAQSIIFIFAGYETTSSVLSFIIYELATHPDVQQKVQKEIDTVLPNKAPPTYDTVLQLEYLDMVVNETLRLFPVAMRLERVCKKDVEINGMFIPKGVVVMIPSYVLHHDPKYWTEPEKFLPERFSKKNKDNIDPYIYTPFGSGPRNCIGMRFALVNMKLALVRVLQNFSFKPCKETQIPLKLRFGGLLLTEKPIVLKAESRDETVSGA
Chain of Cytochrome P450 3A4 (Homo sapiens) (P08684 whole entry, looked up): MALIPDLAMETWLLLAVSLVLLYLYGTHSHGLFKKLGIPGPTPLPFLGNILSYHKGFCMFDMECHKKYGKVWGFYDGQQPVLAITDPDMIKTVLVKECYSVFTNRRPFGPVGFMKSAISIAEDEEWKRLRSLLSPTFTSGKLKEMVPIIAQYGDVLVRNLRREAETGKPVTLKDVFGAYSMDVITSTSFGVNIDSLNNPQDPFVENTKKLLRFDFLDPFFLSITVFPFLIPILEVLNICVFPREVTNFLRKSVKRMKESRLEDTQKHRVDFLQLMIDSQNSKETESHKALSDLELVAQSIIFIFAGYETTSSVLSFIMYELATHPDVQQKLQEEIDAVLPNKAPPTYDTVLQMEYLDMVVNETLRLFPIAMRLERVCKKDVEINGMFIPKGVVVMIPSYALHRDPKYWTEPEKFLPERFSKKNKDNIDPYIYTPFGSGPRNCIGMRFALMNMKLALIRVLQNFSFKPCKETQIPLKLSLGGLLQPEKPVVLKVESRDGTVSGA

As for `Cc1ccc(O)c(C)c1`, the compound was classed as inactive (in the test with CYP2E1 (gene 1571); in test [1]; in test [2]; in test [3]; in test [4]; in the test with CYP3A5 (gene 1577)). The call in [5], in test [6], in test [7], in test [8], in test [9] and in test [10] was inactive. Further, the compound was classed as inactive in [11], in [12], in test [13] and in test [14].
Regarding `Cc1cc2c3c(c1)C(c1ccccc1)=N[C@@H](NC(=O)c1ccncc1)C(=O)N3CC2`, the concentration at half-maximal activity (AC50) with CYP2E1 (gene 1571) is 17.9 µM (active); in test [1], 75.6 µM (active); in [3] it was 50 µM (active); in test [4] it was 12.2 µM (active); in test [5] it was 50 µM (active); in [6], 50 µM (active). The concentration at half-maximal activity (AC50) in [12] is 50 µM (active); in [14], 71.2 µM (active). In addition, the outcome (in test [15]; in test [2]; in the test with CYP3A5 (gene 1577); in test [7]; in [8]; in [9]) was inactive. Besides, the result in test [10] and in test [13] was inactive.
As to `Clc1ccc(Cl)cc1`, the call (in the test with CYP2E1 (gene 1571); in test [3]; in test [4]; with CYP3A5 (gene 1577); in test [5]; in test [16]) was inactive. For the same compound, the compound was called inactive in test [6], in [7], in test [8], in test [9], in test [10] and in test [12]. The call in test [13] and in test [14] was inactive.
`CCCCCCOC(=O)c1ccccc1C(=O)OCCCCCC`: the call (in the test with CYP2E1 (gene 1571); in test [1]; in test [15]; in test [3]; in test [4]; with CYP3A5 (gene 1577)) was inactive. Besides, the call in test [5], in test [6], in test [7], in [8], in test [9] and in test [10] was inactive. Moreover, the call in [12], in test [13] and in test [14] was inactive.
`CCOP(=S)(OCC)SCSC(C)(C)C`: the AC50 with CYP2E1 (gene 1571) is 28.8 µM (active); in [4] it was 16.5 µM (active); with CYP3A5 (gene 1577), 2.83 µM (active); in test [5], 50 µM (active); in test [6] it was 16.3 µM (active); in [14], 14.7 µM (active). Besides, the outcome in test [17], in test [15], in test [7], in test [8], in test [9] and in test [10] was inactive. For the same compound, the outcome in test [12] and in test [13] was inactive.
For `CCC(C)c1cc([N+](=O)[O-])cc([N+](=O)[O-])c1O` (centres undefined), the AC50 with CYP2E1 (gene 1571) was 1.22 µM (active); in [3], 3.74 µM (active); in [4] it was 1.57 µM (active); with CYP3A5 (gene 1577) it was 15.5 µM (active); in test [5], 1.27 µM (active); in [6], 2.67 µM (active). Also, the half-maximal activity concentration (AC50) in test [7] was 2.72 µM (active); in test [8], 1.29 µM (active); in [9] it was 4.96 µM (active); in test [10], 50 µM (active); in [11] it was 4.16 µM (active); in test [12], 2.49 µM (active). Besides, the concentration at half-maximal activity (AC50) in test [13] was 18.5 µM (active); in test [14] it was 2.93 µM (active).
`Cc1cccc([N+](=O)[O-])c1`: the call (with CYP2E1 (gene 1571); in test [2]; in test [3]; in test [4]; in the test with CYP3A5 (gene 1577); in [5]) was inactive. Further, the result in test [7], in test [8], in [9], in test [10], in [11] and in test [12] was inactive. The call in test [13] and in test [14] was inactive.
With `CC(c1ccc(O)cc1)(c1ccc(O)cc1)c1ccc(O)cc1`, the half-maximal activity concentration (AC50) with CYP2E1 (gene 1571) was 80.5 µM (active); in test [2], 81 µM (active); in test [3] it was 38.7 µM (active); in test [4] it was 20.7 µM (active); in the test with CYP3A5 (gene 1577), 37.1 µM (active); in test [5], 75.8 µM (active). In addition, the half-maximal activity concentration (AC50) was 67 µM (active) in test [6]; 37.3 µM (active) in [7]; 73.4 µM (active) in test [8]; 75.1 µM (active) in test [9]; 85.1 µM (active) in test [14]. Also, the compound was classed as inactive in [1], in test [10], in test [11], in test [12] and in test [13].

Broadly, the AC50 is the midpoint of the concentration-response curve, whichever way the signal moves.
